High-throughput results from PubChem.
AmpC inh detg – inhibitors of E. coli AmpC beta-lactamase with detergent; P00811; 0.041% of 370,000 active; AmpC hydrolysis of nitrocefin, absorbance 480 nm, 0.01% Triton; Potency, µM (doses to about 114 µM), for inactives: at the highest dose activity change, negative = inhibition, most hits filed as inhibitors;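 further: 0% = no-compound wells and -100% = no-enzyme wells; nearly all actives have a fitted effect of over 25% in size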
Target sequence (P00811 whole entry, looked up): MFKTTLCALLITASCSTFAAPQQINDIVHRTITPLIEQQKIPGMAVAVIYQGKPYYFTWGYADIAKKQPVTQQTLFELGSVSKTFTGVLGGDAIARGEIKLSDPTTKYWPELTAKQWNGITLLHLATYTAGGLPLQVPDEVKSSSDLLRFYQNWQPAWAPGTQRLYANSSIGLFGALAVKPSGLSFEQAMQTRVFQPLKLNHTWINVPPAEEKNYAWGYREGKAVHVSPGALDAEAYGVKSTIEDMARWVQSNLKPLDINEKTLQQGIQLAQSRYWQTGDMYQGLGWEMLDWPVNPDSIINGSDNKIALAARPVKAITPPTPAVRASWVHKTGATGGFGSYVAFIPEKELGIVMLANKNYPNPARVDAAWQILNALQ
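AmpC (5.3 nM in the dispensed reagent) in 20 mM phosphate pH 7.0 with 0.01% (detergent screen) or 0.0001% Triton X-100 was preincubated with compounds for 15 min at room temperature. Nitrocefin was then added from an 800 uM solution, and hydrolysis was followed at 480 nm.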
AmpC no deterg – blocks E. coli AmpC beta-lactamase in detergent-free assay. Potency, µM (top dose mostly 57.1 µM), for the others: top-dose activity change, negative = inhibition, usual class: inhibitors. 0.52% of 330,000 active. AID 485341. AmpC nitrocefin hydrolysis, absorbance 480 nm, 0.0001% Triton;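 further: plate controls were no compound for no effect and no enzyme for full effect; nearly all actives have a fitted effect of over 20% in size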
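AmpC (5.3 nM in the dispensed reagent) in 20 mM phosphate pH 7.0 with 0.01% (detergent screen) or 0.0001% Triton X-100 was preincubated with compounds for 15 min at room temperature. Nitrocefin was then added from an 800 uM solution, and hydrolysis was followed at 480 nm.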
HCV inh – blocks hepatitis C virus | Potency, µM (top dose mostly 41.8 µM), for inactives: at the highest dose activity change, negative = inhibition, actives largely listed as inhibitors | Huh7.5.1 HCVcc-Cre infection, luciferase reporter, 44 h | 3.4% of 340,000 active | AID 651820
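Infectious HCVcc-Cre (~0.5 moi) was added to cells just after compound, with cells seeded 4 h earlier at 1,000 per well. Luciferase activity after 44 h culture reported infection; substrate was incubated 15 min at room temperature before reading.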
Pf growth 48h – inhibits P. falciparum growth in the first generation, 48 h; P. falciparum luciferase growth in erythrocytes, 48 h; Potency, µM (titrated, usually from 28.7 µM), for inactives: top-dose activity change, negative = inhibition, actives largely listed as inhibitors; 5.9% of 310,000 active; AID 504832
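Erythrocytes infected with P. falciparum carrying an integrated firefly luciferase reporter (2% hematocrit, 0.1% parasitemia final) were exposed to compounds in RPMI 1640 with 0.5% Albumax at 37 C, 5% CO2. Growth inhibition was scored as reduced luminescence.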
Pf growth 96h – inhibits malaria parasite growth, 96 h. 6.9% of 320,000 active. P. falciparum luciferase reporter growth, 96 h. AID 504834. Potency, µM (highest dose often 28.7 µM), for the others: top-dose activity change, negative = inhibition, usual class: inhibitors
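Compounds incubated with erythrocytes infected by luciferase-expressing P. falciparum (2% hematocrit, 0.05% parasitemia final) for 96 hours, 37 C in 5% CO2. Growth inhibition scored as decreased luciferase luminescence.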
AMA1-RON2 inh – disrupts binding of P. falciparum AMA1 to RON2; AlphaScreen AMA1-biotinylated RON2 peptide binding; Potency, µM (highest dose often 58.2 µM), inactives show top-dose activity change, negative = inhibition, actives largely listed as inhibitors; 0.2% of 360,000 active; AID 720542;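 further: 0% = vehicle wells and -100% = peptide control; nearly all actives have a fitted effect of over 45% in size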
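AMA1 (3D7) with his tag at 25 nM final met compounds first, then biotinylated RON2 peptide at 25 nM; detection used donor plus acceptor beads, 10 µg/mL apiece, read by AlphaScreen after 30 min at room temperature.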
Starred values were filed as active, the others as inactive; ? = inconclusive; / = not tested or not shown; [ ] = remark or other dose. Compounds with a hit are over-represented: about 11% of the library has one in this group of screens. The call rests on the fitted dose curve; in most records, active means well fitted curve in the direction sought with a large enough effect; inconclusive means small, poorly fitted or top-dose-only effect, or another doubt; inactive means no such curve, though single readings can be large; an effect the other way counts as inactive or inconclusive. Unless noted, on the % scale 0 is the no-effect control and ±100 the full control effect; potency means the concentration at half of the fitted maximal effect.

SMILES	AmpC inh detg	AmpC no deterg	HCV inh	Pf growth 48h	Pf growth 96h	AMA1-RON2 inh
CCOc1ccc(CNCCc2ccc(S(N)(=O)=O)cc2)cc1	-9%	-29%	-28%	-13%	92%	-13%
COC(CNC(=O)c1cn(C)c2ccc(S(=O)(=O)N3CCOCC3)cc2c1=O)OC	2%	-1%	16%	-5%	9.3µM*	-6%
COc1ccc(C)cc1NC(=O)CSc1nc2ccccc2nc1N1CCCCC1	-13%	-16%	-21%	4.1µM*	20%	20%
COc1cc(/C=C2\SC(N)=NC2=O)ccc1OCC(=O)Nc1ccc(C)cc1	?	10µM*	?	?	?	10%
c1ccc(CSc2ncn[nH]2)nc1	1%	-11%	8%	6%	5.2µM*	5%
O=C(/C=C/c1ccc(Cl)cc1)Nc1ccc(N2CCOCC2)cc1	-7%	-17%	-11%	-11%	12%	17%
CCOC(=O)c1ccccc1NC(=O)CSc1cn(CC(=O)N2CCCCC2)c2ccccc12	16%	/	/	/	/	/
O=C(C1CCC(Cn2c(=S)[nH]c3ccccc3c2=O)CC1)N1CCN(c2ccccc2)CC1 (stereo not drawn)	/	/	10µM*	/	/	92%
Cc1ccc(-c2noc(CCCC(=O)NC3CCCC3)n2)cc1	-4%	10%	?	-28%	29%	13%
CCOc1ccc(C2C(=O)N(C3CCCCCC3)CC(=O)N2Cc2ccccc2)cc1OC (stereo not drawn)	7%	/	/	/	/	/
CS(=O)(=O)c1ccc([C@@H](O)[C@@H](CO)NC(=O)C(Cl)Cl)cc1	-17%	-19%	5%	?	4.7µM*	8%
CCOc1ccccc1NC(=O)Cn1c(=O)n(-c2ccc(F)cc2)c(=O)c2sc3ccccc3c21	13%	/	/	/	/	/
CCOC(=O)C1CCN(C(=O)c2nn(-c3ccc(OC)c(Cl)c3)c(=O)c3c2c2ccccc2n3C)CC1	1%	/	/	/	/	/
ClC1=C(Cl)C(Cl)=C(Cl)C1=C/C=C/c1ccccc1	-2%	-36%	8.9µM*	?	?	-8%
Cc1ccccc1-n1c(-c2csc3ccccc23)n[nH]c1=S	?	-48%	-10%	-8%	-3%	25%
C#CCOCCOCCOCCNc1nc(N2CCN(C(=O)CCCCCCCCCCNC(=O)[C@H]([C@@H](C)CC)n3cc(CCCCCN)nn3)CC2)nc(N2CCN(C(=O)CCCCCCCCCCNC(=O)[C@@H]([C@H](C)CC)n3cc(CCCCCN)nn3)CC2)n1	12%	359%	-10%	3.3µM*	?	/
CC(c1ccccc1)n1c(-c2ccc(C(C)(C)C)cc2)n[nH]c1=S (stereo not drawn)	-2%	-24%	-8%	20%	4.7µM*	85%
CN(C)c1cccc(C(=O)N2CCCC(CCC(=O)NCc3ccccc3F)C2)c1 (stereo not drawn)	-9%	71%	?	3.3µM*	?	-12%
CC1CCCCN1Cc1c(O)ccc2c(=O)c(-c3ccccc3)coc12 (stereo not drawn)	3%	-21%	?	7%[0.00184 µM]	37%	7%
Cc1ccc(CN2CC(C(=O)Nc3ccc(S(=O)(=O)N4CCCCC4)cc3)CC2=O)cc1 (stereo not drawn)	/	/	8%	/	/	-22%
Cc1cc(C(=O)CSc2nc3ccccc3c(=O)n2C)c(C)n1Cc1ccc2c(c1)OCO2	-8%	-1%	1.6µM*	-10%	-6%	-13%
COc1cc(CNCCCN2CCOCC2)cc(Br)c1OCc1ccc(Cl)cc1	8%	25%[2.29 µM]	1.8µM*	?	?	-15%
O=C(NC1CCCCC1)c1c[nH]c2ccc(S(=O)(=O)Nc3ccccc3F)cc2c1=O	1%	/	/	/	/	/
CCCCN(C)CCCNC(=O)c1ccc2nc(N3CCCCC3)sc2c1	19%	/	/	/	/	/
COc1cc(NC(=O)Cn2ncc3c2-c2ccccc2OC3)cc(OC)c1OC	2%	43%	-11%	/	?	-1%
SMILES	AmpC inh detg	AmpC no deterg	HCV inh	Pf growth 48h	Pf growth 96h	AMA1-RON2 inh
COc1ccc(C)cc1NC(=O)CSc1nc2ccccc2nc1N1CCOCC1	27%	/	/	/	/	/
Oc1ccc(C[C@H]2CNCCN2CCc2cccc3ccccc23)cc1	-9%	23%	?	5.2µM*	4.7µM*	-11%
Cc1ccc(NC(=O)c2ccc(NS(=O)(=O)c3cccc4cccnc34)cc2)cc1	-5%	-57%	10µM*	-23%	9%	33%
OCCOCCn1c(-c2ccccc2)nc(=S)c2c1CCCC2	-14%	-13%	16%	/	10µM*	2%
Cn1cccc1CC(=O)N/N=C\c1c2ccccc2cc2ccccc12	3%	-41%	?	18%	22%	7%
COc1cccc(Nc2sc(C(=O)c3ccc(F)cc3)c(N)c2C(=O)NCc2ccc(C)cc2)c1	9%	/	/	/	/	/
CCn1c(=O)cc(OCC(=O)NCc2ccccc2Cl)c2ccccc21	-6%	/	/	/	/	/
O=C1CCCc2[nH]c(=O)c(-c3nc(-c4cccc([N+](=O)[O-])c4)cs3)cc21	20%	/	/	/	/	/
CC(C)NC(=O)c1ccccc1NC(=O)/C=C/c1ccc([N+](=O)[O-])cc1	-4%	-6%	11µM*	30%	0%	13%
CCc1ccccc1N1CC(C(=O)Nc2cc(S(=O)(=O)N3CCCC3)ccc2Cl)CC1=O (stereo not drawn)	-5%	28%	11µM*	?	?	2%
COC(=O)CN1C(=O)C(O)(CC(=O)c2cccc(Br)c2)c2ccccc21 (stereo not drawn)	?	14%	-8%	/	54%	6%
FC(F)(F)c1cccc(NC(=S)NNC(=S)Nc2cccc(C(F)(F)F)c2)c1	26%	-34%	/	?	?	/
CCCCCCCCCCCCCCCC[N+](C)(C)C	-8%	200%	?	4.1µM*	2.9µM*	3%
CC(=O)c1cnc2nc(SCc3ccc(C)cc3)nn2c1C	?	0%	-11%	28%	13µM*	1%
Clc1cccc(OCCCn2ccnc2)c1	?	-3%	7%	-9%	?	2%
CCCCOc1ccc(CNC(=O)Cc2ccc(NC(=O)N3CCCCc4ccccc43)cc2)cc1	-3%	/	/	/	/	/
CCCN(Cc1nnc(-c2ccccc2Cl)o1)C(=O)c1oc2ccccc2c1C	-11%	0%	?	9.3µM*	9.3µM*	17%
N/C(=N\OC(=O)COc1ccc(Cl)cc1)c1ccc(Cl)cc1	?	-21%	5%	11%	39%	7%
COc1cccc(NC(=O)CN(C)C(=O)c2cccc(S(=O)(=O)N3CCN(c4ccc(F)cc4)CC3)c2)c1	-3%	90%	?	-20%	?	-23%
